# Results taken from PubChem BioAssay (EPA / NIEHS).
# Calls of active or inactive are those of the source. The calls were made as follows: active = hit-call score of the fitted dose curve at least 0.9, where 1 is the maximum; inactive = score below 0.9.
# Key:
# [1] = CCTE_Harrill_HTTr_Viability_DMEM_6hr: (Pilot) CCTE's 6-hour Cell Viability Assessment for the High-Throughput Transcriptomics (HTTr) Platform, in MCF-7 cells cultured in DMEM + 10% fetal bovine serum, Harrill Lab (AID 2283973)
# Outline: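 Propidium iodide uptake imaged by high-content analysis after six hours of chemical treatment in an eight-concentration series. Cells: MCF-7 grown in DMEM with 10% fetal bovine serum; DMSO as baseline.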
# [2] = CCTE_Harrill_HTTr_Viability_DMEM_12hr: (Pilot) CCTE's 12-hour Cell Viability Assessment for the High-Throughput Transcriptomics (HTTr) Platform, in MCF-7 cells cultured in DMEM + 10% fetal bovine serum, Harrill Lab (AID 2283974)
# From the text: This is a cell-based assay that evaluates cell viability using high content imaging to evaluate membrane integrity using propidium iodide dye exclusion in a 384 well format.One of seven assay components measured from the CCTE_Harrill_HTTr_Viability assay. This was part of a pilot experiment. This is a cell-based assay that evaluates cell viability in MCF-7 cells cultured in DMEM + 10% fetal bovine serum. High content imaging is used to evaluate membrane integrity using propidium iodide dye exclusion. Measurements are taken at 12 hours after chemical dosing in 384-well format.The assay component endpoint CCTE_Harrill_HTTr_Viability_DMEM_12hr was analyzed with bidirectional fitting relation to DMSO as the negative control and baseline of activity. Using a type of viability reporter to understand changes in cytotoxicity, gain-of-signal activity can be used to evaluate membrane integrity using propidium iodide dye exclusion. To generalize the intended target to other relatable targets, this assay endpoint is annotated to cell cycle, where the subfamily is cytotoxicity.
# (§1) Chemicals were tested in MCF7 cells in an eight point dilution series with a twelve hour exposure duration.
# [3] = CCTE_Harrill_HTTr_Viability_DMEM_24hr: (Pilot) CCTE's 24-hour Cell Viability Assessment for the High-Throughput Transcriptomics (HTTr) Platform, in MCF-7 cells cultured in DMEM + 10% fetal bovine serum, Harrill Lab (AID 2283975)
# Outline: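 Pilot study: propidium iodide dye exclusion, imaged by high content microscopy, after 24 h compound exposure (eight concentrations) in MCF-7 cultured in DMEM + 10% fetal bovine serum; DMSO served as negative control and baseline.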
# [4] = CCTE_Harrill_HTTr_Viability_PRF_DMEM_6hr: (Pilot) CCTE's 6-hour Cell Viability Assessment for the High-Throughput Transcriptomics (HTTr) Platform, in MCF-7 cells cultured phenol red-free DMEM + 10% charcoal-stripped fetal bovine serum, Harrill Lab (AID 2283976)
# Outline: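 Membrane integrity by high-content imaging of propidium iodide uptake, six hours after dosing with eight concentrations. Cells: MCF-7 grown in phenol red-free DMEM plus 10% charcoal-stripped serum; DMSO serves as baseline for bidirectional fits.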
# [5] = CCTE_Harrill_HTTr_Viability_PRF_DMEM_12hr: (Pilot) CCTE's 12-hour Cell Viability Assessment for the High-Throughput Transcriptomics (HTTr) Platform, in MCF-7 cells cultured in phenol red-free DMEM + 10% charcoal-stripped fetal bovine serum, Harrill Lab (AID 2283977)
# From the text: This is a cell-based assay that evaluates cell viability using high content imaging to evaluate membrane integrity using propidium iodide dye exclusion in a 384 well format.One of seven assay components measured from the CCTE_Harrill_HTTr_Viability assay. This was part of a pilot experiment. This is a cell-based assay that evaluates cell viability in MCF-7 cells cultured in phenol red-free DMEM + 10% charcoal-stripped fetal bovine serum. High content imaging is used to evaluate membrane integrity using propidium iodide dye exclusion. Measurements are taken at 12 hours after chemical dosing in 384-well format.The assay component endpoint CCTE_Harrill_HTTr_Viability_PRF_DMEM_12hr was analyzed with bidirectional fitting relation to DMSO as the negative control and baseline of activity. Using a type of viability reporter to understand changes in cytotoxicity, gain-of-signal activity can be used to evaluate membrane integrity using propidium iodide dye exclusion. To generalize the intended target to other relatable targets, this assay endpoint is annotated to cell cycle, where the subfamily is cytotoxicity.
# as §1
# [6] = CCTE_Harrill_HTTr_Viability_PRF_DMEM_24hr: (Pilot) CCTE's 24-hour Cell Viability Assessment for the High-Throughput Transcriptomics (HTTr) Platform, in MCF-7 cells cultured in phenol red-free DMEM + 10% charcoal-stripped fetal bovine serum, Harrill Lab (AID 2283980)
# Outline: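 Propidium iodide exclusion imaged at 24 h after dosing scores viability; cells were MCF-7 grown in phenol red-free DMEM plus 10% charcoal-stripped serum, tested in eight concentrations, fitted in both directions against DMSO.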
# [7] = CCTE_Harrill_HTTr_Apoptosis_DMEM_6hr: (Pilot) CCTE's 6-hour Apoptosis Assessment for the High-Throughput Transcriptomics (HTTr) Platform, in MCF-7 cells cultured in DMEM + 10% fetal bovine serum, Harrill Lab (AID 2283981)
# Outline: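 MCF-7 cells grown in DMEM + 10% FBS were exposed for 6 hours to an eight-point dilution series. CellEvent Caspase 3/7 Green signal was imaged; activity fitted bidirectionally against DMSO.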
# [8] = CCTE_Harrill_HTTr_Apoptosis_DMEM_12hr: (Pilot) CCTE's 12-hour Apoptosis Assessment for the High-Throughput Transcriptomics (HTTr) Platform, in MCF-7 cells cultured in DMEM + 10% fetal bovine serum, Harrill Lab (AID 2283982)
# Outline: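 Caspase-3/7 activity was measured by high-content imaging (CellEvent Caspase 3/7 Green) after a 12-hour exposure of MCF-7 cells grown in DMEM with 10% FBS. Eight-point concentration series, fitted bidirectionally against vehicle.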
# [9] = CCTE_Harrill_HTTr_Apoptosis_DMEM_24hr: (Pilot) CCTE's 24-hour Apoptosis Assessment for the High-Throughput Transcriptomics (HTTr) Platform, in MCF-7 cells cultured in DMEM + 10% fetal bovine serum, Harrill Lab (AID 2283983)
# Outline: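 Caspase-3/7 activity read by high-content imaging (CellEvent Green reagent) 24 h after dosing. MCF-7 cells grown in DMEM with 10% FBS received an eight-point concentration series; fits were bidirectional versus DMSO.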
# [10] = CCTE_Harrill_HTTr_Apoptosis_PRF_DMEM_6hr: (Pilot) CCTE's 6-hour Apoptosis Assessment for the High-Throughput Transcriptomics (HTTr) Platform, in MCF-7 cells cultured phenol red-free DMEM + 10% charcoal-stripped fetal bovine serum, Harrill Lab (AID 2283984)
# Outline: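 Caspase-3/7 activity (CellEvent Green) read by high-content imaging 6 h after dosing, eight concentrations. Cells: MCF-7, phenol red-free DMEM with 10% charcoal-stripped serum. Curves fit both directions against DMSO.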
Structure (SMILES),outcome [1],outcome [2],outcome [3],outcome [4],outcome [5],outcome [6],outcome [7],outcome [8],outcome [9],outcome [10],AC50 [1],AC50 [2],AC50 [3],AC50 [4],AC50 [5],AC50 [6],AC50 [7],AC50 [8],AC50 [9],AC50 [10]
Cc1oc(-c2ccccc2)nc1CCOc1ccc(C[C@H](Nc2ccccc2C(=O)c2ccccc2)C(=O)O)cc1,inactive,inactive,inactive,inactive,inactive,inactive,inactive,inactive,inactive,inactive,–,–,–,–,–,–,–,–,–,–
CCC(=C(c1ccc(O)cc1)c1ccc(OCCN(C)C)cc1)c1ccccc1,–,–,–,–,–,–,–,–,–,–,79 µM (active),63.6 µM (active),69.4 µM (active),69.8 µM (active),73.1 µM (active),63.6 µM (active),81.2 µM (active),84 µM (active),82.6 µM (active),76.1 µM (active)
O=C(O)Cc1cc(I)c(Oc2cc(I)c(O)c(I)c2)c(I)c1,inactive,inactive,inactive,inactive,inactive,inactive,inactive,inactive,inactive,inactive,–,–,–,–,–,–,–,–,–,–
